Molecules are shown by their SMILES.

Among the data in ChEMBL document CHEMBL2218924, “A broad activity screen in support of a chemogenomic map for kinase signalling research and drug discovery” (Biochem J, 2013) are residual activity values, retold here.

For experiment [1], the target named is Serine/threonine-protein kinase 24 (Homo sapiens) (UniProt Q9Y6E0). To be noted: at 1 µM.
Experiment [2] has the same target. The note with it: at 10 µM.
Experiment [3] concerns the target Hepatocyte growth factor receptor (Homo sapiens) (UniProt P08581). To be noted: at 1 µM.
Experiment [4] has the same target. To be noted: at 10 µM.
The target in experiment [5] is MAP kinase-interacting serine/threonine-protein kinase 2 (Homo sapiens) (UniProt Q9HBH9). To be noted: at 10 µM.
Sequence of MAP kinase-interacting serine/threonine-protein kinase 2 (Homo sapiens) (Q9HBH9 whole entry, looked up): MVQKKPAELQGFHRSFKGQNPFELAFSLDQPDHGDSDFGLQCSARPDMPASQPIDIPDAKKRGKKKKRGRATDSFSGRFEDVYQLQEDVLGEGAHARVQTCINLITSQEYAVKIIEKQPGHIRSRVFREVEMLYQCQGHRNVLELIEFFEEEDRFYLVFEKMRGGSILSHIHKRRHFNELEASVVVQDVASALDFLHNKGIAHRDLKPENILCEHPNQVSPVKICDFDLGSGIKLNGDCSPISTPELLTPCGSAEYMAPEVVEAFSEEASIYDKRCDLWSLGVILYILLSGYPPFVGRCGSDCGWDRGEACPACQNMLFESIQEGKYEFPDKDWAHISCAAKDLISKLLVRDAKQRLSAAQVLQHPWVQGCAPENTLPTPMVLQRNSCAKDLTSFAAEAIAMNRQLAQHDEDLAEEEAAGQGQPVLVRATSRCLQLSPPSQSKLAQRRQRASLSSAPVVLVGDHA
Experiment [6] deals with T1, Tyrosine-protein kinase Mer (Homo sapiens) (UniProt Q12866).
T1 sequence (whole entry): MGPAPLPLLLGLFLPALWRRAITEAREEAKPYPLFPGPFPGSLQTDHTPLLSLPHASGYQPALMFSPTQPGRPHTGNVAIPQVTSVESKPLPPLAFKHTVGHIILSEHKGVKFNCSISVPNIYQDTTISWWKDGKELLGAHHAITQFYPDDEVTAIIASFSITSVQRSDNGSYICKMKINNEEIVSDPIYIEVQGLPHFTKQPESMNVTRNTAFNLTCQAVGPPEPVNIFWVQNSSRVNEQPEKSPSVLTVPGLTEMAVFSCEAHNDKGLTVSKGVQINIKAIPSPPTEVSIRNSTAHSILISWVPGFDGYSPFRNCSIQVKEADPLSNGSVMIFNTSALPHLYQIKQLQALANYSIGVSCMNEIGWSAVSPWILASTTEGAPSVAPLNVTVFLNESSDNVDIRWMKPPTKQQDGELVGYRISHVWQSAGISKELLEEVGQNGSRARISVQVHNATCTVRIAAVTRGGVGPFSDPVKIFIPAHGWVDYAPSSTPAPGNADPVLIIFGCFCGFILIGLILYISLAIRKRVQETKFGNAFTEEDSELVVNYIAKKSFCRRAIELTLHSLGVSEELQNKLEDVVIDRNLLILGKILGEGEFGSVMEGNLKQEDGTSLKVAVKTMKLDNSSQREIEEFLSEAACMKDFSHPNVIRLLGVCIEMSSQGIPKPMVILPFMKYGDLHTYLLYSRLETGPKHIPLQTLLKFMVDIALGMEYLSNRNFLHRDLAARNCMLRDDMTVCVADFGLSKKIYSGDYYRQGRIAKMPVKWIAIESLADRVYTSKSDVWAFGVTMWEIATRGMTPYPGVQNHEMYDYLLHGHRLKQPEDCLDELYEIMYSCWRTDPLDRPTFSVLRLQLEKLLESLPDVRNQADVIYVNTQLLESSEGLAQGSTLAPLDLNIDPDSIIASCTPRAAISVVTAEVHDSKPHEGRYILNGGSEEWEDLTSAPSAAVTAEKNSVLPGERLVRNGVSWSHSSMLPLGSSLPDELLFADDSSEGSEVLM
To be noted: at 1 µM.

In experiment [7] the target is T1, Tyrosine-protein kinase Mer (Homo sapiens). The note with it: at 10 µM.
The target of experiment [8] is MAP kinase-interacting serine/threonine-protein kinase 2 (Homo sapiens) (UniProt Q9HBH9). The note with it: at 1 µM.
Experiment [9] concerns the target T2, Serine/threonine-protein kinase 3 (Homo sapiens) (UniProt Q13188).
T2 sequence (whole entry): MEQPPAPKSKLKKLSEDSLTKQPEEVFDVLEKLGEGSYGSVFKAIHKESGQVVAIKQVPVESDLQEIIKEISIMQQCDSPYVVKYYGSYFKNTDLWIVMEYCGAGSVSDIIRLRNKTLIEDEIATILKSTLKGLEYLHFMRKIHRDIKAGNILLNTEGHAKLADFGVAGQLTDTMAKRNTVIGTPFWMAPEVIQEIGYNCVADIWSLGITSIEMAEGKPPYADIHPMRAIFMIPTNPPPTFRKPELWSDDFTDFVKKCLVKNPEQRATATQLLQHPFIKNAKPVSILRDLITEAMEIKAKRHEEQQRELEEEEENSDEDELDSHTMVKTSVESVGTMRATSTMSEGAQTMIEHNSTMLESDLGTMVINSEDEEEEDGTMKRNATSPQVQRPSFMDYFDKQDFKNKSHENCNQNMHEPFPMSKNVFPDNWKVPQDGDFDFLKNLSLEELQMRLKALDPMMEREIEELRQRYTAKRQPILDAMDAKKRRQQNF
The note with it: at 1 µM.

In experiment [10] the target is T2, Serine/threonine-protein kinase 3 (Homo sapiens). To be noted: at 10 µM.

Sequence of Serine/threonine-protein kinase 24 (Homo sapiens) (Q9Y6E0 whole entry, looked up): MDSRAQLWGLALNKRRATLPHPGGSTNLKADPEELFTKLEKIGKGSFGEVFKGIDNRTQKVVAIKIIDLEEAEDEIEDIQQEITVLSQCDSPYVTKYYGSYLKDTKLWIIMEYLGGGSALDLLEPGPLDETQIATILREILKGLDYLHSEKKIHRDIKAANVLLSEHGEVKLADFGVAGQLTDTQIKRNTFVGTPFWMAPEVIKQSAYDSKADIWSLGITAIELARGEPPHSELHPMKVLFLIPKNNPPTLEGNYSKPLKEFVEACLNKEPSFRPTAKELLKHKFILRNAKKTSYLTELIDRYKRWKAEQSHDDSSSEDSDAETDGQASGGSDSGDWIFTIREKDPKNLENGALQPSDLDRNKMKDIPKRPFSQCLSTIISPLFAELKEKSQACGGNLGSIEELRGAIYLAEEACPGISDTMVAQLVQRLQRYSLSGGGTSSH
Sequence of Hepatocyte growth factor receptor (Homo sapiens) (P08581 whole entry): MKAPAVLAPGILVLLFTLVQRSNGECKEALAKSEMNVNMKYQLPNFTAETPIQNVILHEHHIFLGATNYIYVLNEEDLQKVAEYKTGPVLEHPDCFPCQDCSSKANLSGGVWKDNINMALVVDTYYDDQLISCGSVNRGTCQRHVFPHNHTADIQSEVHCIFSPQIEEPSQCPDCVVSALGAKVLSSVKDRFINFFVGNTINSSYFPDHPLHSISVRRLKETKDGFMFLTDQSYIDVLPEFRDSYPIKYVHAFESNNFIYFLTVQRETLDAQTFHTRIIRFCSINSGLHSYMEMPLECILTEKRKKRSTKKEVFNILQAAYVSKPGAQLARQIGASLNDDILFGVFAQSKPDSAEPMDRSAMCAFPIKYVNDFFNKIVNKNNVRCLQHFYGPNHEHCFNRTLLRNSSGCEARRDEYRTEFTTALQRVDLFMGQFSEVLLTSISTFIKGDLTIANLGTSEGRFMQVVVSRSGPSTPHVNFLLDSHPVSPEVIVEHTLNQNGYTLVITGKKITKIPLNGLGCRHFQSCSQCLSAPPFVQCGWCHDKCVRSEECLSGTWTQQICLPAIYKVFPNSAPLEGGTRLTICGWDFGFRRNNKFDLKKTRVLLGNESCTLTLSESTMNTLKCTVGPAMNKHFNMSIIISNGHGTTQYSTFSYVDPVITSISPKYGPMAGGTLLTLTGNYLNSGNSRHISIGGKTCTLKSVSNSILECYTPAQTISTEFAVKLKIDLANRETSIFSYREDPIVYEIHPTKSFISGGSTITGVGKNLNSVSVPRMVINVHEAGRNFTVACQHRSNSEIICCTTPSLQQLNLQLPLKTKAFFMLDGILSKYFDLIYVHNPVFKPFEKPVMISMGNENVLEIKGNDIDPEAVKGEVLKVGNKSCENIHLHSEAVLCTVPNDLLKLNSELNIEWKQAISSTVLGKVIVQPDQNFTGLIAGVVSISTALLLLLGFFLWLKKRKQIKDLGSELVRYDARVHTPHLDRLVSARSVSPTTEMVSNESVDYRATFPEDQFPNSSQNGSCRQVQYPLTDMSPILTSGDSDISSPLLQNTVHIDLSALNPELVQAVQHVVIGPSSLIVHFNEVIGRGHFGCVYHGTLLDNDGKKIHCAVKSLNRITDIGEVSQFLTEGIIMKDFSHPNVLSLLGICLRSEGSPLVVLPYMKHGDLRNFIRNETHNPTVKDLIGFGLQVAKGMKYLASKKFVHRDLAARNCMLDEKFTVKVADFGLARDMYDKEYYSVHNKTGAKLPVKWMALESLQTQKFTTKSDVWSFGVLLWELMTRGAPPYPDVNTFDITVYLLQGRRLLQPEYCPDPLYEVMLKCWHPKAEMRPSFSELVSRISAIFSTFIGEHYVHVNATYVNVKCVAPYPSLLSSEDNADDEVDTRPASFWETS

Regarding `N#C/C(=C\c1ccc(O)c(O)c1)C(=O)NCc1ccccc1`, the residual activity in experiment [1] was 82%; in experiment [2] it was 65%; in [3], 103%; in [4], 73%; in experiment [5] it was 83%.

With `O=c1cc(N2CCOCC2)oc2c1ccc1ccccc12`, the residual activity in [1] came to 70%; in experiment [2], 82%; in experiment [6], 105%; in experiment [7], 83%; in experiment [4], 133%; in experiment [8], 100%. Further, the residual activity in experiment [5] is 93%.

Take `COc1ccc(Cl)cc1NC(=O)Nc1cc(C)nc2ccccc12`: the residual activity in experiment [1] turned out to be 70%; in experiment [2], 83%; in experiment [3] it was 89%; in experiment [4] it was 80%.

As to `CN([C@@H](Cc1ccc(OS(=O)(=O)c2cccc3cnccc23)cc1)C(=O)N1CCN(c2ccccc2)CC1)S(=O)(=O)c1cccc2cnccc12`, the figures for the residual activity in experiment [9], in experiment [3] and in [4] were 99%, 85% and 114%, respectively.

`O=S(=O)(NCCNC/C=C/c1ccc(Br)cc1)c1cccc2cnccc12`: the figures for the residual activity in experiment [1], in experiment [2] and in [7] were 78%, 52% and 25%, respectively.

With `O=C(O)/C=C/c1cc(Br)c(Br)c(Br)c1Br`, the residual activity in [1] stood at 105%; in [2], 85%; in experiment [6], 104%; in experiment [7] it was 94%; in [3], 93%; in [4] it was 84%. The residual activity in [8] came to 74%.

Consider `c1ccc(-c2cnc(Nc3ccc(OCCN4CCCC4)cc3)s2)cc1`, for which the residual activity turned out to be 109% in experiment [9]; 67% in [1]; 80% in [2]; 81% in [6]; 17% in experiment [7]; 78% in experiment [3]. Besides, the residual activity in experiment [4] worked out at 44%; in experiment [8] it was 21%; in experiment [5], 7%.

Turning to `COc1ccc2c(c1)c(C1=C(c3c[nH]c4ccccc34)C(=O)NC1=O)cn2CCCN(C)C`, the residual activity in experiment [1] was 21%; in experiment [2] it was 5%; in experiment [6], 81%; in experiment [7], 10%; in experiment [3], 111%; in [8] it was 105%. In addition, in experiment [5], the residual activity stood at 82%.

For `CC(C)N(CCC(=O)c1ccc2ccccc2c1)Cc1ccccc1`, the residual activity was determined as 62% in experiment [1], 72% in experiment [2], 79% in [4] and 87% in experiment [5].

As for `COc1ccc(-c2cnc3c(-c4ccsc4)cnn3c2)cc1`, the residual activity in experiment [1] came to 67%; in experiment [2], 81%; in experiment [8] it was 95%; in experiment [5], 87%.

Turning to `NC(=O)c1ccc(-c2nc(-c3ccc4c(c3)OCCO4)c(-c3ccccn3)[nH]2)cc1`, the results for the residual activity in [1] and in [2] were 91% and 82%, respectively.

Turning to `O=C1C(Cl)=C(N2C(=O)CCC2=O)C(=O)c2ccccc21`, the residual activity was 83% in experiment [10]; 78% in experiment [1]; 79% in [2]; 90% in experiment [6]; 92% in experiment [7]; 95% in [4]. The values for the residual activity in experiment [8] and in experiment [5] were 102% and 94%, respectively.

As for `O=C(c1ccccc1)c1ccc(N2CCOCC2)cc1O`, the residual activity in experiment [10] came to 95%; in [1], 86%; in [2], 68%; in [7] it was 85%; in experiment [3], 86%; in experiment [4], 66%. In addition, the residual activity in experiment [5] was 80%.

For `O=S(=O)(c1cccc2cnccc12)N1CCCNCC1`, in [7], the residual activity worked out at 77%.

With `CCCCc1c(-c2ccc(OC)cc2)[nH]c2nccnc12`, the residual activity stood at 68% in experiment [10]; 70% in [1]; 60% in [2]; 68% in experiment [6]; 80% in experiment [7]; 118% in [3].

Consider `COc1ccc(COc2ccc(Cc3cnc(N)nc3N)cc2OC)cc1`, for which the residual activity in experiment [1] amounted to 61%; in experiment [2] it was 65%; in experiment [3], 109%; in experiment [4], 129%; in [8], 108%; in [5] it was 100%.

For `Cc1cc(C)c(/C=C2\C(=O)Nc3ccccc32)[nH]1`, the residual activity came to 72% in experiment [2]; 4% in [6]; 2% in experiment [7]; 101% in experiment [3]; 98% in [4].

As to `O=C(Nc1ccc(Cl)cc1)c1ccccc1NCc1ccncc1`, the residual activity in experiment [1] is 72%; in experiment [2], 77%; in [6] it was 101%; in experiment [7], 99%.

For the compound `CCN1/C(=C/C(C)=O)Sc2ccc(OC)cc21`, the residual activity in experiment [1] was 69%; in [2], 74%.

For `Nc1ncnc2c1cnn2-c1ccccc1`, the residual activity in experiment [10] was determined as 93%; in experiment [1] it was 68%; in experiment [2], 84%; in experiment [6], 101%; in [7], 92%; in experiment [3], 98%. The residual activity in [4] is 85%; in experiment [8], 56%; in [5], 22%.
